ChEMBL document CHEMBL3988442, “University of Dundee, Small-Polar-MMV Screening Library” (2021)

Key:
[1] = target: T1, Aspartate--tRNA(Asp/Asn) ligase (Mycobacterium tuberculosis (strain ATCC 25618 / H37Rv)) (UniProt P9WFW3); test: Assay for Asp RNA synthetase-1 from Mycobacterium tuberculosis; format: functional; design: scale not given: direction of the effect not stated beside the values; details: 30 µM; note: in the data most compounds retested in dose-response had high values
T1 sequence (whole entry): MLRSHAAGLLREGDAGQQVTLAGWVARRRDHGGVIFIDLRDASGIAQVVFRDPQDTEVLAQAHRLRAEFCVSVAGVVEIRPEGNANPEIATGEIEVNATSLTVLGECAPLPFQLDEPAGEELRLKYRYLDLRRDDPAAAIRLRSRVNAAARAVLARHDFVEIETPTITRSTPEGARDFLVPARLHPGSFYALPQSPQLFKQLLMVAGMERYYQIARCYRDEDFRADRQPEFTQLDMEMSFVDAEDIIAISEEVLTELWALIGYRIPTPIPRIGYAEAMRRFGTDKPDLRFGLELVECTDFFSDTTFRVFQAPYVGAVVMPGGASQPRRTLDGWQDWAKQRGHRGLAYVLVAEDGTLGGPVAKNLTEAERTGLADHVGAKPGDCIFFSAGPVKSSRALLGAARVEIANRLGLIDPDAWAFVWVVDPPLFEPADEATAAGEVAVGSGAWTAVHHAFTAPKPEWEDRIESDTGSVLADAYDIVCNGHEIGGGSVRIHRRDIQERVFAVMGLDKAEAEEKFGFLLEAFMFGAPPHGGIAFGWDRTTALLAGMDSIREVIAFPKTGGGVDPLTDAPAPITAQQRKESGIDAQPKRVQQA

[2] = target: Shiga toxin 2 (Escherichia coli O157:H7) (UniProt P09385+P09386); test: E. coli 0.157:H7 Shiga Toxin SOP - stx2 screening assay; format: functional; design: scale not given: direction of the effect not stated beside the values; details: 30 µM

In the case of `Cc1nc(C)n(CC2CCCN(Cc3ccc(C(N)=O)cc3)C2)n1` (centres undefined), the Percent Effect [1] is reported as -5.85% and the Percent Effect [2] is reported as 20.8%.
`CC(NC(=O)NCCCn1cncn1)c1ccc2c(c1)OCCO2` (centres undefined) showed a Percent Effect [1] of 0.175% and a Percent Effect [2] of 17.4%.
`COCCCN1CCc2cncnc2C1` gave a Percent Effect [1] of 10.5% and a Percent Effect [2] of -35.2%.
For `O=C(NCC1CC1)C1=NOC2(CCN(S(=O)(=O)c3cccs3)C2)C1` (centres undefined), the Percent Effect [1] was 2.15% and the Percent Effect [2] was -4.25%.
In the case of `CC(C)c1nc2n(n1)CC(NCc1nnnn1C1CC1)CC2` (centres undefined), the Percent Effect [1] is reported as 1.55% and the Percent Effect [2] is reported as 8.39%.
With `CCOc1ccc(CNCCCn2ccnc2)cc1Br` the Percent Effect [1] was -5.78% and the Percent Effect [2] was -77.4%.
`CN1CCN(Cc2cn3c(n2)CN(Cc2cccnc2)CC3)CC1` gave a Percent Effect [1] of 1.94% and a Percent Effect [2] of -10.7%.
With `Cc1nccn1-c1cccc(C2CCCN(C(=O)c3cc[nH]n3)C2)n1` (centres undefined) the Percent Effect [1] was -0.309% and the Percent Effect [2] was -32.7%.
With `O=C(NCc1cccnc1-n1cccn1)C1CC(=O)N(CC2CC2)C1` (centres undefined) the Percent Effect [1] was -2.05% and the Percent Effect [2] was 10.1%.
`Cc1cc(C[S+]([O-])CC(=O)NCC(C)C)no1` (centres undefined) was tested, and the Percent Effect [1] was -2.03% and the Percent Effect [2] was 4.91%.
With `Cc1ncoc1C(=O)N1CCn2c(COCC3CC3)cnc2C1C` (centres undefined) the Percent Effect [1] was 7.95% and the Percent Effect [2] was -10.6%.
Molecule `O=C(O)c1cc(-c2cccnc2)cc(S(=O)(=O)N2CCCCCC2)c1` has a Percent Effect [1] of -3.5% and a Percent Effect [2] of 11.4%.
With `CCC1CN(C(=O)NCCOc2ccc3c(c2)OCO3)CCO1` (centres undefined) the Percent Effect [1] was -0.509% and the Percent Effect [2] was -17.6%.
Molecule `COCC(O)CNC(=O)c1coc(COc2ccc3sc(C)nc3c2)n1` (centres undefined) has a Percent Effect [1] of 5.55% and a Percent Effect [2] of -20%.
Molecule `Cn1ccc2c(C(=O)N3CCC(C(N)=O)CC3)cccc21` has a Percent Effect [1] of 0.465% and a Percent Effect [2] of -43.9%.
Molecule `Cn1cc(-c2cnc(N3CCOCC3)nc2)cc1C(=O)NCCO` has a Percent Effect [1] of 8.57% and a Percent Effect [2] of -9.13%.
For `Cc1nccn1CC1CCCN1CCCc1nc(-c2cccs2)no1` (centres undefined), the Percent Effect [1] was 5.89% and the Percent Effect [2] was 16.4%.
Molecule `Cc1csc(N2CCCN(C(=O)C3(C#N)CCCCC3)CC2)n1` has a Percent Effect [1] of -4.79% and a Percent Effect [2] of 27.1%.
`COCc1ccccc1CNc1cc(N2CCCC2CO)ncn1` (centres undefined) showed a Percent Effect [1] of -1.49% and a Percent Effect [2] of -4.23%.
`O=C(C1CCOCC1)N1CCc2ncnc(-c3ccc(F)cc3)c2CC1` gave a Percent Effect [1] of -1.43% and a Percent Effect [2] of -14%.
Work on `CNC(=O)c1cnc(/C=C/c2cc(OC)cc(OC)c2)s1` yielded a Percent Effect [1] of 5.76% and a Percent Effect [2] of -89.3%.
`c1ccc(CN2CCN(Cc3cscn3)CC2)cc1` showed a Percent Effect [1] of -2.48% and a Percent Effect [2] of 3.98%.
In the case of `Cc1nn(C)c2c(N3CCN(C(=O)NC4CCCCC4)CC3)ncnc12`, the Percent Effect [1] is reported as -5.2% and the Percent Effect [2] is reported as -44.8%.
With `CC(C)c1noc(CCC(=O)NCC2CCOC2)n1` (centres undefined) the Percent Effect [1] was -0.573% and the Percent Effect [2] was -7.84%.
In the case of `COc1ccc(CN(C)CC(=O)NC2(C)CCS(=O)(=O)C2)cc1F` (centres undefined), the Percent Effect [1] is reported as 10.4% and the Percent Effect [2] is reported as -2.83%.
Molecule `CCC(CC)C(O)CNC(=O)Nc1cc(C)nn1C` (centres undefined) has a Percent Effect [1] of -1.77% and a Percent Effect [2] of -3.6%.
`COc1cccc(CCC2CCCN(C(=O)c3n[nH]c4c3CCC4)C2)c1` (centres undefined) showed a Percent Effect [1] of 2.06% and a Percent Effect [2] of -1.83%.
`CC(C)NC(=O)N1CCN(Cc2ccccn2)CC2(CC(=O)N(C)C2)C1` (centres undefined) gave a Percent Effect [1] of -0.228% and a Percent Effect [2] of -14.2%.
For `CN1CCN(Cc2nnc(C3CCN(CC4CC4)CC3)n2C)CC1`, the Percent Effect [1] was -0.891% and the Percent Effect [2] was 2.65%.
Molecule `Cc1ccc(OCCC(=O)N2CCN(c3cnccn3)CC2)cc1C` has a Percent Effect [1] of -0.856% and a Percent Effect [2] of -12.8%.
For `Cc1cnc(C(=O)N(CCN(C)C)Cc2ccc(Cl)cc2)cn1`, the Percent Effect [1] was -1.59% and the Percent Effect [2] was 5.25%.
`CC(=O)N1CCCN(Cc2csc(-c3ncccn3)n2)CC1` was tested, and the Percent Effect [1] was 5.15% and the Percent Effect [2] was -13%.
Molecule `O=C(NCc1ccco1)[C@H]1C[C@@H]2CCN(c3ccncn3)C[C@@H]2O1` has a Percent Effect [1] of -4.16% and a Percent Effect [2] of -6.97%.
`CC(C)c1ccc(OCCC(=O)N2CCC(CC(N)=O)CC2)cc1` was tested, and the Percent Effect [1] was -0.478% and the Percent Effect [2] was 29.9%.
`CCNC(c1ccc(OC)cc1)c1cccnc1` (centres undefined) was tested, and the Percent Effect [1] was 1.53% and the Percent Effect [2] was 1.33%.
With `CCn1cc(CN2CCc3nc(N4CCOCC4)nc(O)c3CC2)cn1` the Percent Effect [1] was -1.83% and the Percent Effect [2] was -19.4%.
For `CCc1noc(C(C)N(C)CC(=O)Nc2cccc(C)n2)n1` (centres undefined), the Percent Effect [1] was -1.61% and the Percent Effect [2] was -14.2%.
`O=C1[C@@H]2CCN(Cc3ccncc3)C[C@@H]2OCCN1c1ccccc1` gave a Percent Effect [1] of -1.46% and a Percent Effect [2] of -5.4%.
`Cc1nc(Nc2nnc(C)s2)cc(C2CCCN2C)n1` (centres undefined) gave a Percent Effect [1] of 2.4% and a Percent Effect [2] of -26.6%.
`CNC(=O)C1Cn2ccnc2C2(CCN(Cc3cccnc3)CC2)O1` (centres undefined) was tested, and the Percent Effect [1] was -0.0764% and the Percent Effect [2] was 3.87%.
In the case of `CC(C)CCN1CCC2(CC1)CN(C(=O)c1cnccn1)CCO2`, the Percent Effect [1] is reported as -0.349% and the Percent Effect [2] is reported as -0.912%.
Molecule `CCN1CCn2c(C)cnc2C12CCN(C(=O)c1ccc(Cl)cc1)CC2` has a Percent Effect [1] of 2.04% and a Percent Effect [2] of 8.49%.
In the case of `Fc1ccc(OCCCN2CCOC(Cn3cncn3)C2)cc1` (centres undefined), the Percent Effect [1] is reported as -6.13% and the Percent Effect [2] is reported as -10.5%.
Work on `CSCC[C@H](N)C(=O)NCc1cc2n(n1)CCCN(C1CCCCC1)C2` yielded a Percent Effect [1] of -6.77% and a Percent Effect [2] of 5.19%.
`CN(Cc1nccs1)c1nc(-c2ccccn2)nc2c1CCNCC2` gave a Percent Effect [1] of 2.26% and a Percent Effect [2] of -12.4%.
For `Cc1ccc(OCCCNC(=O)NC(C)c2nncn2C)cc1` (centres undefined), the Percent Effect [1] was -2.1% and the Percent Effect [2] was 7.34%.
`CCN1CCN(C2CCN(Cc3c(C)noc3C)CC2)C1=O` was tested, and the Percent Effect [1] was -5.48% and the Percent Effect [2] was -30.9%.
